Laboratory results published in PubChem BioAssay AID651965 (National Center for Advancing Translational Sciences (NCATS), 2013).
Hit rate of the full screen: of about 340,000 compounds, about 6,400 (1.9%) were called active. Another 4% or so got no clear call; they are omitted. Calls follow the shape of the dose curve; as a rule, active = well fitted falling curve with a large enough effect; inconclusive = small, poorly fitted or top-dose-only effect; inactive = no such curve, though single readings can be large or run the other way. The list comes from a sample in which actives are over-represented; it also holds similar structures and randomly drawn compounds.

molecular target: ATP-dependent Clp protease proteolytic subunit (Bacillus subtilis (strain 168)) (UniProt P80244); test: qHTS Assay for Activators of ClpP; also: the source files actives as falling curves though it sought activators and does not explain the sign; nearly all actives have a fitted effect of over 65% in size; details: purified B. subtilis ClpP, FRET peptide cleavage, 20 min; series mostly up to 57.5 µM; activity change, negative = active: at the top concentration
Procedure, shortened: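 ClpP 10 microg/mL final, pH 8 Tris/KCl buffer with BSA, glycerol, Tween-20; compound pinned in; FRET-FV substrate; RT 20 min; Ex320/Em430; ΔFRET vs ADEP 5.8 microM, DMSO, no enzyme.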
Potency is read from the fitted curve at half-maximal effect.

Activity change, negative = active, inactive:
CCCc1cc(=O)oc2c(C)c(OCC(=O)Nc3ccccn3)ccc12 4%, CCOC(=O)[C@]12CCCC=C1N(CCC1=CCCCC1)C(=O)[C@H](CC(=O)N1CCN(C(=O)c3ccco3)CC1)C2 -1.83%, O=c1[nH][nH]c2c1[C@H](c1ccc(Cl)cc1)O[C@H](CCc1ccccc1)C2 -0.921%, COc1ccc(C(=O)NNS(=O)(=O)c2ccc(C)cc2)cc1 -7.98%, O=C(CN1CCOCC1)Nc1c2c(nc3c1CCC3)CCC2 -0.252%, CCN(CC)CCn1c(N)c(S(=O)(=O)c2ccccc2)c2nc3ccccc3nc21 3.65%, CCCCCc1c(-c2cccc(Br)c2)ncn1CCc1ccccc1OC -26.2%, COc1ccc(CSc2nnnn2-c2ccc(C(=O)O)cc2)cc1 1.38%, Cc1cc(C)n2c(NCc3ccccc3)c(CC(C)C)nc2n1 -1.15%, COc1ccc2c(c1)c1ncn(Cc3ccccn3)c(=O)c1n2C 4.35%, COc1cc(F)ccc1-c1cc(C(=O)NCC2CCCCC2)[nH]n1 -1.75%, CCOC(=O)N(C)c1c(CC)nc2c(OCc3ccccc3C(=O)OC)cccn12 -2.46%, CCCCOCCCNC(=O)C[C@@H]1C[C@@]2(C(=O)OC)CCCCC=C2N(CCC2=CCCCC2)C1=O 1.12%, CCOC(=O)c1c(N)nn(C(=O)c2ccccc2)c1-c1ccccc1 -1.6%, O=C(Nc1ccn(Cc2ccccc2F)n1)c1ccc(COc2ccc(Cl)cc2Cl)o1 -17.4%, CC1=CC(C)(C)N(C(=O)CSc2nnc(-c3ccccc3)o2)c2ccc(C)cc21 -0.107%, O=C(c1cccs1)N1C[C@H](n2cc(C3CC3)nn2)[C@@H](O)C[C@@H]1c1ccccc1 0.507%, O=S1(=O)CC(N2CCSCC2)CN1Cc1cn(Cc2cccc(Cl)c2)nn1 (centres undefined) 1.24%, COc1ccc(C2=CC(c3ccccc3Cl)n3nc(-c4ccc(Cl)cc4)nc3N2)cc1 (centres undefined) -22.6%, CC(C)c1cccc(-c2csc(C(O)c3ccccc3)n2)c1 (centres undefined) -2.46%, CCOC(=O)CN1CCC(c2ccccc2)CC1 -2.84%, CN(C)CCNC(=O)c1ccc(-c2cn3c(-c4ccc(Oc5ccccc5)cc4)cnc3cn2)cc1 5.02%, CN(N=O)c1ccc(C=C2c3ccccc3-c3ccccc32)cc1 -1.46%, CC(C)c1cc(Cn2c3ccccc3c(=O)n2C(C)Cn2cc(C3CC3)nn2)on1 (centres undefined) 4.78%, CCCCn1c(N)c(N(CCC(C)C)C(=O)c2ccc(COc3ccccc3)o2)c(=O)[nH]c1=O -5.35%, NC(c1csc(NC(=O)Nc2cccc(C(F)(F)F)c2)n1)C1CCCCC1 (centres undefined) 1.19%, O=C(CSc1ccccc1)Nc1cccc(S(=O)(=O)N2CCOCC2)c1 1%, COc1cccc(CN2CCC(C(=O)NC(c3ccc4c(c3)OCO4)c3ccccn3)CC2)c1 (centres undefined) -0.188%, Cc1nc(N=C(N)N)nc2c(C)cccc12 0.0945%, O=C(COC(=O)c1ncc(Cl)c(Cl)c1Cl)NCc1ccccc1 -0.246%, Brc1ccc2nc(-c3ccccc3)c(Cc3ccccc3)n2c1 -9.97%, CCOC(=O)c1ccn(-c2nc(-c3ccco3)cc(C(F)(F)F)n2)n1 5.18%, CCOC(=O)N1CCN(C(=O)C(=O)Nc2sc3c(c2C#N)CC(C)(C)OC3)CC1 -0.849%, CCN1C(=O)[C@H]2[C@@H](c3ccc(C(F)(F)F)cc3)N[C@]3(CCCN(Cc4ccc(Br)cc4)C3=O)[C@H]2C1=O -0.527%, COC(=O)Cc1ccc(NC(=S)NCc2ccccc2)cc1 -1.76%, CC(C)Cc1ccc(-c2cc3nc(NCc4cccc(Cl)c4)ccn3n2)cc1 5.03%, CCCCN1C(=O)C(CC(=O)NCc2cccs2)CC(C(=O)N2CCCCCC2)=C1C (centres undefined) 2.09%, CCOC(=O)N1CCN(C(c2ccnc3ccccc23)c2nnnn2-c2c(C)cccc2C)CC1 (centres undefined) 1.38%, CC(=O)c1ccc(-c2cnc3c(NC=O)cc(-c4cccc(NS(C)(=O)=O)c4)cn23)cc1 -17.7%, COC(=O)c1ccc(OCC(=O)NC(C)(C)C)cc1 1.7%, COc1ccccc1CNC(=O)c1cc(-c2cc(Cl)ccc2C)n[nH]1 -0.552%, COc1ccc(CCN(Cc2cc3cccc(C)c3[nH]c2=O)C(=O)N2CCCC2)cc1OC -26.6%, O=C(COC(=O)c1ncc(Cl)c(Cl)c1Cl)NNC(=O)c1ccccc1 -0.929%, CCCCn1nnnc1C1(C)CCC(=O)N1Cc1ccc(OC)c(OC)c1 (centres undefined) 0.575%, COc1ccc(-c2cn[nH]c2-c2ccc(OC)cc2)cc1 -8.81%, Cc1cc(N2CCN(S(=O)(=O)c3ccc(C)c(C)c3)CC2)c2ccccc2n1 -5.15%, COC(=O)[C@@]12C[C@@H](CC(=O)N3CCCCC3)C(=O)N(Cc3ccc4c(c3)OCO4)C1=CCC(C)(C)C2 0.0879%, COC(=O)c1ccc(CN2C(=O)C(Cc3ccccc3)ON=C2c2ncccc2C)o1 (centres undefined) -0.769%, CCCNC(=O)C1(C)CCN(C(=O)c2cc(F)ccc2C)C1 (centres undefined) 0.883%

Potency, active:
O=C(COC(=O)CNC(=O)c1ccco1)Nc1ccc(F)cc1 25.1 µM, CCCC1OC23CCCCC2C(C#N)(C#N)C1(C#N)C(=N)O3 (centres undefined) 20 µM, COc1cccc2c(O)cc(=O)n(C)c12 35.5 µM, COc1cccc(-n2cc(C(=O)NCc3cccc(Cl)c3)c3ccccc3c2=O)c1 25.1 µM, CCOCCCNC(=O)c1cn(CC(C)C)c(=O)c2c1c1ccccc1n2C 39.8 µM, CCOC(=O)NN1C(=O)c2ccccc2NC1c1cccc(O)c1 (centres undefined) 31.6 µM, O=C(NCc1ccc(F)cc1)c1ccc(Cn2c(SCc3ccc(F)cc3)nc3cccnc32)cc1 28.2 µM, CC(C)(C)C(=O)Nc1cccc(-c2ccc[nH]2)n1 12.6 µM, Cc1ccc(-c2nn(-c3ccccc3)cc2CN(Cc2ccccc2)C(=O)CCC(=O)O)o1 22.4 µM, O=C(O)Cc1ccc(NCc2ccccc2Cl)cc1 8.91 µM, CCN(CC(=O)Nc1ccccc1OC)C(=O)CC1CC2CCC1C2 (centres undefined) 35.5 µM, COc1cc2cc(CN(CCN3CCCC3)C(=O)Nc3ccccc3Cl)c(=O)[nH]c2cc1OC 3.16 µM, Cc1ccc2c(c1)c1ncnc(N3CCc4ccccc4C3)c1n2C 31.6 µM, COC(=O)c1c(C)c(C)nc(N)c1C#N 8.91 µM

Potency, inactive:
CCN1CCN(C(=O)CN(C)S(=O)(=O)c2ccc(OC)cc2)CC1
